Results: PubChem BioAssay AID1159606 (Sanford-Burnham Center for Chemical Genomics, 2016)
In all, about 360,000 compounds went through this assay and about 7,300 (2%) were called active. Many of the other results were omitted from the sample, so actives are more common in it than they were. Unmarked numbers belong to inactive results. Rule as the data show it: active = inhibition above about 50%; inactive = the rest.

experiment: inhibitors of TWEAK-Fn14 signaling, primary screen, luciferase reporter cells, uHTS (AID 1159606); details: TWEAK-stimulated Fn14 reporter cells, luciferase luminescence, 8 h; at 10 µM; stronger effect = higher value

Row | Compound | inhibition
1 | C[C@H]1[C@H]2c3nc4ccccc4n3C[C@H]1ON2C1CCCCC1 | -8.66%
2 | c1ccc(-c2noc(-c3cccs3)n2)nc1 | 76.2% (active)
3 | COCCCNC(=O)CNC(=O)c1nn(-c2ccc(OC)cc2)c(=O)c2ccccc12 | 23.9%
4 | CNS(=O)(=O)c1cccc(C(=O)NCC2CCCCC2)c1 | -15.5%
5 | Cc1nnsc1C(=O)NCc1c(F)cccc1Cl | 21.4%
6 | COc1ccc(NC(=O)C2Cc3c(-c4ccc5c(c4)OCO5)ccnc3O2)cn1 (stereo unspecified) | 14.2%
7 | Cc1cccc(NC(=S)NCCc2ccc(F)cc2)c1C | 3.93%
8 | CN(C(=O)c1ccccn1)c1nnc(-c2ccccn2)s1 | -1.91%
9 | CCOC(=O)c1c(C)[nH]c(C)c1S(=O)(=O)NCCCc1ccco1 | -7.27%
10 | CC(=O)Nc1ccc(NC(=O)COC(=O)c2ccccc2C(=O)c2ccccc2)cc1 | 16.1%
11 | CSc1nc2nc3c(c(=O)n2[nH]1)CCC3 | -0.44%
12 | CCN(CC)c1ccc(NC(=O)c2ccc(=O)[nH]c2)cc1S(=O)(=O)Nc1ccc(OC)cc1 | 9.69%
13 | CCOC(=O)CSc1nnc(NC(=O)c2cccc(S(=O)(=O)N3CCCCC3)c2)s1 | 41.9%
14 | COc1cccc(NC(=O)CC(c2ccc(OC(C)C)cc2)c2ccccc2OC)c1 (stereo unspecified) | -21.3%
15 | Cc1ccc(-c2cn3cc(C)ccc3n2)cc1 | 105% (active)
16 | O=C(Nc1ccc(N2CCOCC2)cc1)c1cccc2c(-c3ccc(F)c(F)c3)coc12 | -28%
17 | Cc1noc(C)c1CSCC(=O)Nc1nc2ccc(Oc3ccccc3)cc2s1 | -4.3%
18 | O=C(NCc1cccc(C(F)(F)F)c1)c1cccc(S(=O)(=O)N2CCN(Cc3ccccc3)CC2)c1 | 15.4%
19 | O=C(CCl)Nc1ccc(Sc2ccc(NC(=O)CCl)cc2)cc1 | -24.1%
20 | O=S(=O)(NCc1ccccc1Cl)c1cnc[nH]1 | -2.25%
21 | CC(=NC1CCN(Cc2ccccc2)CC1)c1c(O)[nH]c(=O)[nH]c1=O | 0.57%
22 | CC1CCCN(c2ccc(C(=O)NCCc3ccccc3)cn2)C1 (stereo unspecified) | 6.92%
23 | CC1CN(C(=O)CN2C(=O)NC(C)(c3ccccc3)C2=O)CC(C)O1 (stereo unspecified) | 0.1%

Row | Compound | inhibition
24 | O=C(CN(C(=O)c1csnn1)c1cccc(F)c1)NCc1ccc(F)cc1 | 0.95%
25 | Cc1cc(C)cc(NC(=O)N2CCC(NC(=O)c3ccc(F)cc3)CC2)c1 | -39.6%
26 | COc1ccccc1CNc1nc(Nc2ccccc2Cl)c2sccc2n1 | 61.9% (active)
27 | COc1ccccc1/C=C/C=N/n1c(-c2ccc(Cl)cc2Cl)n[nH]c1=S | -13.9%
28 | CC(C)(C)C(=O)c1c(N)[nH]c(C(=O)c2ccccc2)c1-c1ccc(F)cc1 | -3.63%
29 | CCN1C(=O)/C(=C2\SC(N3CCCCC3)=NC2=O)c2ccccc21 | -25.1%
30 | CCCN(CC(=O)Nc1ccc(OC)c(OC)c1)CC(=O)Nc1ccc(F)c(F)c1F | -5.89%
31 | O=C(/C=C/[C@H]1O[C@@H](n2cnc3c(NC(=O)c4ccccc4)ncnc32)[C@H](O)[C@@H]1O)NCc1ccccc1 | -7.74%
32 | CCOC(=O)[C@]12CCCC=C1N(Cc1ccc(Cl)cc1Cl)C(=O)[C@H](CC(=O)N1CCCCC1)C2 | 7.58%
33 | CC(=O)NC(C(=O)NCC(N)=O)C(C)C (stereo unspecified) | -1.22%
34 | CCOC(=O)c1c(-c2ccc(C)cc2)csc1/N=C(\C)C1=C(O)c2ccccc2C1=O | 66.2% (active)
35 | CN1OC[C@@H]2CN(S(=O)(=O)c3cccc(C(F)(F)F)c3)[C@H](c3ccc(-c4cc5ccccc5o4)cc3)C[C@@H]21 | 62.2% (active)
36 | CC1(C)Cc2ccccc2/C(=C/C(=O)c2ccccc2)N1 | -22.4%
37 | COc1ccc(CC(=O)NC2CCSc3ccccc32)cc1OC (stereo unspecified) | 2.41%
38 | c1ccc(CNc2ncnc3[nH]ncc23)cc1 | 2.58%
39 | O=C(Nc1cccc(NC(=O)c2ccccc2[N+](=O)[O-])c1)c1ccccc1Cl | -3.52%
40 | CC(C)(C)Oc1ccccc1Nc1nc(NCCO)nc(N2CCCC2)n1 | -8.68%
41 | COc1ccc(NC(C(=O)Nc2cccc(C(C)=O)c2)c2ccccc2)cc1 (stereo unspecified) | -31.7%
42 | CC(=O)c1nc(N2C(=O)C3CC=C(C)CC3C2=O)sc1C (stereo unspecified) | -2.22%
43 | O=C(Nc1ccccn1)C1CCN(S(=O)(=O)c2ccc3c(c2)OCCO3)CC1 | -16%
44 | C[C@@H]1CC2=C(C(=O)OC(C)(C)O2)[C@@H](C2CC2)O1 | 4.57%
45 | CCNC(=S)Nc1ccc2c(c1)c(=O)n(C)n2Cc1ccc(Cl)cc1 | 10.2%
46 | CC(C)(C)NC(=O)CN(C(=O)c1csnn1)c1ccccc1-c1ccccc1 | -13.7%

Row | Compound | inhibition
47 | Cc1ccn2c(-c3csc(Nc4ccc(C(=O)O)cc4)n3)c(C)nc2c1 | 21.8%
48 | COc1ccc(-n2nnnc2SCC(=O)NCc2cccs2)cc1 | -2.38%
49 | O=C1CCC(=O)N(O)CCCCCNC(=O)CCC(=O)N(O)CCCCCNC(=O)CCC(=O)N(O)CCCCCN1 | -10.8%
50 | CCC1(C)NC(=O)N(CC(=O)N2CCN(c3cccc(Cl)c3)CC2)C1=O (stereo unspecified) | 5.53%
51 | O=C(CSc1cccc2cccnc12)N/N=C/c1cccnc1 | 73.4% (active)
52 | Cc1nc(N2CCN(c3ccccn3)CC2)c2c(C)c(C(=O)Nc3ccc(F)cc3)sc2n1 | 18.8%
53 | Cc1ccc(NC(=O)c2cc([N+](=O)[O-])ccc2Cl)c(O)c1 | 2.69%
54 | O=C(Nc1nc2ccc([N+](=O)[O-])cc2s1)c1ccc(S(=O)(=O)N2CCCc3ccccc32)cc1 | 64.6% (active)
55 | Cc1ccc(Nc2nc(CSc3nnc(-c4ccncc4)n3-c3ccccc3C)cs2)cc1 | 74.3% (active)
56 | O=C1NC[C@H](CCCCN2CCN(CCc3ccccc3)C(=O)C2=O)N(CC2CCCCC2)C1=O | -2.45%
57 | O=C(CSc1nnc(-c2cccnc2)n1Cc1ccco1)c1ccc(Cl)c(Cl)c1 | 62.2% (active)
58 | CCNC(=O)C1(C)CCN(Cc2ccc(C(=O)OCC)o2)C1 (stereo unspecified) | 1.05%
59 | Nn1c(SCC(=O)Nc2ccc3c(c2)CCC3)nnc1C1CC1 | 1.14%
60 | Cc1sc(NC(=S)NC(=O)c2cccs2)nc1-c1ccc(CC(C)C)cc1 | -5.35%
61 | CC(C)(O)C1=C[N+](=O)CC=C1 | 13.1%
62 | CC(OC(=O)c1ccc2ccccc2n1)C(=O)c1ccccc1 (stereo unspecified) | -11.2%
63 | Cc1onc(-c2ccccc2Cl)c1C(=O)OCc1nnc(-c2ccccc2)o1 | -0.22%
64 | O=C(NCc1ccccc1)C(=O)NCC1OCCN1S(=O)(=O)c1ccc(Br)cc1 (stereo unspecified) | -2.34%
65 | CC(C)CNC(=O)C1(C)CCCN1C(=O)CSc1ccccc1 (stereo unspecified) | 24.6%
66 | O=c1[nH]c(/C=C/c2cccc(Br)c2)nc2ccccc12 | -14.4%
67 | CC1CCCCC1NC(=O)/C(C#N)=C/C=C/c1ccccc1[N+](=O)[O-] (stereo unspecified) | 84.9% (active)
68 | COC(=O)[C@]12CCCCC=C1N(CCC1=CCCCC1)C(=O)[C@H](CC(=O)N1CCSCC1)C2 | -9.15%
69 | Cn1cc(C2OC(=O)c3ccccc32)c2ccccc21 (stereo unspecified) | 38.7%

Row | Compound | inhibition
70 | CCOC(=O)N1C(=O)C[C@](Sc2ccc(C)cc2)(C(=O)OC)[C@H]1c1ccccc1 | 14.7%
71 | Nc1ccccc1-c1nc2ccncc2[nH]1 | -11.5%
72 | Cc1[nH]c(=O)c(C(=O)/C=C/c2ccccc2)c2c1CCCC2 | 83.9% (active)
73 | Cn1c(SCC(=O)Nc2ccc(Cl)cc2)nc(O)cc1=O | 80.5% (active)
74 | CC1Cc2ccccc2N1S(=O)(=O)c1c(N)n(C)c(=O)n(C)c1=O (stereo unspecified) | -4.11%
75 | Clc1cccc(N=C2NN=C(c3ccc4c(c3)OCCO4)CS2)c1 | 84.4% (active)
76 | COc1cccc(-c2nc3cc(C)ccc3o2)c1 | 51.2% (active)
77 | O=C(O)c1ccc2c(c1)C(=O)N(c1ccc(/C=C/C(=O)c3ccccc3)cc1)C2=O | 75.5% (active)
78 | CCn1c(N)c(Br)c(=O)[nH]c1=O | 9.55%
79 | COc1ccc2nc(-c3ccccn3)ccc2c1 | 61.3% (active)
80 | COc1cc(C(=O)N2CCN(C)CC2)cc(OC)c1OC | 6.59%
81 | NS(=O)(=O)c1cccc(NC(=O)COC(=O)c2cc([N+](=O)[O-])ccc2N2CCCC2)c1 | -16.4%
82 | CCC(C)N(C(=O)CSc1nnnn1-c1ccccc1OC)C1CCS(=O)(=O)C1 (stereo unspecified) | 14.9%
83 | CS(=O)(=O)N(Cc1ccccc1)c1ccc(C(=O)NN=C2CCCCCC2)cc1 | -6.55%
84 | COc1ccc(C2(C)ON(c3ccccc3C(F)(F)F)C2=O)cc1 (stereo unspecified) | -8.35%
85 | Cc1ccc(N2C(=O)CC(Nc3cccc4ccccc34)C2=O)cc1 (stereo unspecified) | 51.9% (active)
86 | COC(=O)c1ccc2nc(-c3cccc(Br)c3)c(Cc3ccccc3C(F)(F)F)n2c1 | -11.5%
87 | CNC[C@H]1OCc2cnnn2CCCC(=O)N([C@H](C)CO)C[C@@H]1C | -13.2%
88 | Cc1ccc(CNC(=O)c2ccc3c(c2)S(=O)(=O)c2ccccc2C3=O)cc1 | -18%
89 | O=C(O)c1cc(S(=O)(=O)N(Cc2ccccc2)c2cccc(C(F)(F)F)c2)ccc1Cl | 9.03%
90 | CC1Cc2[nH][nH]c(=O)c2C(C2CC2)O1 (stereo unspecified) | 4.07%
91 | CC(C)(C)n1ncc2c(=O)n(Cc3ccc(Cl)cc3)cnc21 | 68.2% (active)
